Efflux pump inh: inhibitors of Candida antifungal efflux pumps expressed in yeast. S. cerevisiae Candida pump triplex, Nile Red efflux. inhibition, % at 10 µM. 0.44% of 330,000 active;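 active = plate passing quality check with inhibition over a set limit, or well fluorescence over plate mean plus 4 SD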;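 also: Nile Red retained in pooled yeast measured as flow cytometry median fluorescence; 0% = buffer negative control and 100% = Enniatin B positive control; higher means more Nile Red kept so more efflux inhibition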
GRK2 aptamer HTS: human GRK2 inhibition via aptamer displacement | inhibition of aptamer binding, % at 10 µM | 0.59% of 330,000 active | P25098 | bead flow cytometry, FAM-aptamer displacement from GRK2;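 active = inhibition of aptamer binding above 40%, roughly 3 SD of noise, on plates passing a quality check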;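 also: median bead fluorescence of bound FAM aptamer so fluorescent compounds give negative values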
Rce1 inh: inhibitors of yeast Ras-converting enzyme; 0.27% of 290,000 active; yeast membranes, quenched prenylated peptide cleavage fluorescence; Q03530; AID 2563; calls only;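 active = fall in fluorescence gain of 50% or more versus controls, with final raw signal at or below 3038400; inconclusive = same 50% fall but final raw signal above 3038400; inactive = fall in fluorescence gain under 50%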;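 also: plate controls were neutral control wells for no effect and wells lacking membranes for full effect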
Target sequence (Q03530 whole entry, looked up): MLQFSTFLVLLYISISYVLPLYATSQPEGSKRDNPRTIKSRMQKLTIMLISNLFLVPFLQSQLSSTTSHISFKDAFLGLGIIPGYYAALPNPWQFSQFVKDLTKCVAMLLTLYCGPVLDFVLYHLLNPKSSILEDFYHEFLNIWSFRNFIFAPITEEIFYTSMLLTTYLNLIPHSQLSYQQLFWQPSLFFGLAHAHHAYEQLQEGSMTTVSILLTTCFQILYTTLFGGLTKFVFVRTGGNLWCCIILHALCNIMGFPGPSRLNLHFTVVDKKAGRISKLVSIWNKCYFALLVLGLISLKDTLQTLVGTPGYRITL
Rtt109 Vps75: inhibitors of Candida albicans Rtt109/Vps75 histone acetyltransferase; purified Rtt109/Vps75, ThioGlo CoA-SH fluorescence, 4 h; 0.16% of 330,000 active; Q5AAJ8; inhibition, % at 34.9 µM;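 active = inhibition of at least 50% in every replicate; inconclusive = best replicate reaches 50% inhibition but some replicates fall short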
HDAC3 inhib: blocks human histone deacetylase 3; O15379; recombinant HDAC3, fluorogenic peptide/trypsin coupled, fluorescence; inhibition, % at 8.3 µM; 0.15% of 320,000 active; in the data active = inhibition above about 26%, passing the limit was not always enough; inconclusive = no clear call, values can overlap the other calls
ALR H2O2 inh: blocks human ALR sulfhydryl oxidase activity; purified ALR, DTT oxidation, H2O2 HRP-luminol luminescence; P55789; inhibition, % (test concentration not listed); 3.8% of 290,000 active;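 active = mean replicate inhibition above about 79%, with every replicate also reaching it, limit read from the data; inconclusive = only one of the two criteria met; inactive = mean below limit and not every replicate reaching it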
Target sequence (P55789 whole entry, looked up): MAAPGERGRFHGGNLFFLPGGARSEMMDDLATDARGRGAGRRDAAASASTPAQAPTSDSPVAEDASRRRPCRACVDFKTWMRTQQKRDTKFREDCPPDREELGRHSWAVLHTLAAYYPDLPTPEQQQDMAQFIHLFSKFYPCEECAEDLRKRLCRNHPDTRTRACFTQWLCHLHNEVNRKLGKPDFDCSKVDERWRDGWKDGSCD
Yeast cmpd fluor: compound fluorescence in yeast efflux pump counter-screen. shares compounds with Efflux pump inh. S. cerevisiae AD/pABC3, flow cytometry. fluorescence ratio to DMSO, % at 10 µM. 4% of 1,700 active. AID 588517;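 active = fluorescence ratio to DMSO above its plate's cutoff, the plate mean ratio plus 5 SD, cut at about 210% in these data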;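 also: unstained yeast with no Nile Red so the signal is compound autofluorescence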
CaMdr1 efflux inh: blocks the Candida albicans Mdr1 efflux pump in yeast; shares compounds with Efflux pump inh; S. cerevisiae AD/CaMDR1, Nile Red efflux, flow cytometry; inhibition, % at 10 µM; 1% of 1,700 active; AID 588518; in the data active = inhibition above about 26%;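 also: 0% = DMSO vehicle and 100% = reference inhibitor; higher means more Nile Red retained so more efflux inhibition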
Cdr2 pump inh: blocks the Candida albicans Cdr2 efflux pump in yeast; 4% of 1,700 active; shares compounds with Efflux pump inh; S. cerevisiae AD/CaCDR2, Nile Red retention, flow cytometry; Nile Red retention ratio vs DMSO, % at 10 µM; in the data active = Nile Red retention ratio vs DMSO above about 190%;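 also: higher ratio means more blocking of Cdr2 efflux of the dye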
Cdr1 pump inh: inhibitors of Candida albicans Cdr1 efflux pump; shares compounds with Efflux pump inh; S. cerevisiae AD/CaCDR1, Nile Red efflux, flow cytometry; inhibition, % at 10 µM; 1% of 1,700 active; AID 588522;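 active = inhibition above the screen-wide mean plus twice its standard deviation, cut at about 32% in these data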
Active calls of the source: *; i = inactive; ? = inconclusive; · = no result shown. The list is not random: actives were taken first. Their share in the collection is about 4.5%.

SMILES	Efflux pump inh	GRK2 aptamer HTS	Rce1 inh	Rtt109 Vps75	HDAC3 inhib	ALR H2O2 inh	Yeast cmpd fluor	CaMdr1 efflux inh	Cdr2 pump inh	Cdr1 pump inh
O=C(c1cn(-c2ccccc2)nc1-c1ccc(F)cc1)N1CCCCC1	11.1*	4.0	i	13.9	0.9	-4.0	110.1	0.1	118.5	0.4
COc1ccc(CCNS(=O)(=O)c2ccc3c(c2)OCCO3)cc1OC	-0.1	0.0	i	-1.4	0.0	-2.8	·	·	·	·
O=C(CN1C(=O)c2ccccc2S1(=O)=O)Nc1ccon1	1.1*	1.0	i	3.5	2.1	0.3	100.2	-0.1	105.7	0.0
Nc1ccn(CC(=O)NCCc2ccccn2)c(=O)n1	2.8*	2.0	·	1.3	-2.7	-1.9	100.0	-0.2	104.2	0.0
Cc1ccc(C(=O)OCC(=O)NCC2COc3ccccc3O2)cc1 (centres undefined)	0.9*	1.0	·	-20.5	-0.9	-1.5	118.6	1.0	114.4	0.4
CC(C)Cc1nnc(NS(=O)(=O)Cc2ccccc2)s1	9.0*	0.0	i	5.4	-6.3	-1.8	107.9	-0.3	106.0	0.0
CC(=O)c1c(C)[nH]c(C(=O)N2CCN(c3ccccn3)CC2)c1C	0.1	0.0	i	-1.4	-0.5	-2.6	·	·	·	·
CC(C)Cn1c(SCC(=O)c2ccc(Cl)s2)nnc1-c1ccco1	1.1*	0.0	i	8.3	9.3	48.3	100.3	-0.2	107.2	0.0
N#CCCn1c(=S)[nH]c2ccccc21	0.0	2.0	·	-4.7	-2.6	28.1	·	·	·	·
O=S(=O)(c1cccc2cccnc12)N1CCN(c2ccccc2)CC1	16.7*	0.0	i	-0.6	-3.2	52.0	110.0	-0.2	101.7	-0.1
CC(=O)c1ccccc1NC(=O)COC(=O)c1cc2ccccc2[nH]1	-0.1	0.0	·	·	-1.9	-3.9	·	·	·	·
CCn1c(SCC(=O)c2ccc(C)cc2)nnc1-c1ccoc1C	0.0	0.0	i	7.6	0.3	67.1	·	·	·	·
Cn1cc(/C=C/c2cc[n+](C)cc2)c2cc(F)ccc21	9.5*	0.0	i	1.9	10.6	·	743.4*	3.4	93.0	4.2
Cc1oc2cc3oc(=O)c(CCC(=O)N4C[C@H]5C[C@@H](C4)c4cccc(=O)n4C5)c(C)c3cc2c1C	-0.1	1.0	i	0.6	-1.9	-5.3	·	·	·	·
CCOc1ncccc1C(=O)OCC(=O)c1c(N)n(C)c(=O)n(C)c1=O	0.0	1.0	i	-4.3	-5.8	4.8	·	·	·	·
CCOc1ccc(/C=C2\SC(=S)N(CCC(=O)O)C2=O)cc1	-0.4	2.0	i	44.6	-0.6	2.6	·	·	·	·
COCCCn1c(SCC(=O)OC2CCCCC2)nnc1-c1cccs1	1.3*	2.0	i	25.4	1.3	-6.1	96.2	-0.2	120.4	-0.1
CCN(CC(=O)NC(C)C)C(=O)Cc1ccc(C)c(C)c1	-0.3	0.0	i	-0.2	6.7	-28.3	·	·	·	·
CCOc1ccc(C(=O)Nc2ccccc2N2CCN(C(=O)c3ccccc3)CC2)cc1[N+](=O)[O-]	0.7	3.0	i	9.7	-0.9	1.5	·	·	·	·
CCC(C)(C)NC(=O)C(c1ccccn1)N(C(=O)c1csnn1)C1CCCCC1 (centres undefined)	0.5	0.0	·	0.7	-3.7	-17.4	·	·	·	·
CCCCCCCCn1ccc(=N)cc1	0.8*	0.0	i	-2.5	4.7	-2.0	97.0	-0.3	107.8	0.2
N#Cc1ccsc1NC(=O)CN1CCN(c2ccccc2)CC1	-1.7	0.0	i	-0.3	1.4	33.4	·	·	·	·
O=C(Nc1ccc(S(=O)(=O)Nc2ncccn2)cc1)c1cnc(Cl)c(Cl)c1	-0.2	12.0	i	-11.1	3.9	-8.5	·	·	·	·
Cc1nc2cc(C(=O)N3c4ccccc4CC3C)ccc2s1 (centres undefined)	0.1	0.0	i	-2.0	-5.6	-10.0	·	·	·	·
CN(C(=O)CSc1ncccn1)C1CCS(=O)(=O)C1 (centres undefined)	5.3*	5.0	i	4.0	-7.8	·	112.2	-0.2	116.6	0.0
SMILES	Efflux pump inh	GRK2 aptamer HTS	Rce1 inh	Rtt109 Vps75	HDAC3 inhib	ALR H2O2 inh	Yeast cmpd fluor	CaMdr1 efflux inh	Cdr2 pump inh	Cdr1 pump inh
O=S(=O)(c1ccc(NC(=S)NN=Cc2ccccc2O)cc1)N1CCCCC1	·	·	·	12.9	·	·	·	·	·	·
CC(C(=O)Nc1cccc(S(=O)(=O)N2CCOCC2)c1)N1CCN(C)CC1 (centres undefined)	-0.1	1.0	i	-7.8	5.4	-1.5	·	·	·	·
Cc1cccc(CCNC(=O)C2CCCN(S(=O)(=O)c3cnc[nH]3)C2)c1 (centres undefined)	0.0	0.0	i	-11.8	-1.2	67.5	·	·	·	·
COc1ccc([N+](=O)[O-])cc1NS(=O)(=O)c1ccc(Cl)c(C(=O)Nc2sc3c(c2C#N)CCCCC3)c1	0.1	0.0	i	·	-3.8	-1.9	·	·	·	·
O=C(CN(C(=O)c1csnn1)c1cccc(C(F)(F)F)c1)NCCc1ccccc1	0.0	0.0	i	-10.8	-1.8	0.5	·	·	·	·
CCCCCCCN1C(Nc2ccccc2)=NC[C@@H]1C	0.2	1.0	·	2.7	-0.3	-0.1	·	·	·	·
Cc1ccc2nc(-c3cc(N)cc(N)c3)oc2c1	-0.1	1.0	i	-5.4	2.5	-3.0	·	·	·	·
O=C(Cc1ccccc1[N+](=O)[O-])Nc1ccc2c(c1)OCO2	1.3*	2.0	i	-3.1	-1.4	2.5	102.5	-0.1	89.0	0.0
Nc1nc(CCl)nc(N(c2ccccc2)c2ccccc2)n1	0.1	0.0	i	·	-0.8	9.5	·	·	·	·
CCCc1nn2c(=O)cc(CSCC(=O)Nc3ccc(F)cc3)nc2s1	1.9*	0.0	i	-20.3	-5.0	?	100.0	-0.2	100.1	-0.1
NS(=O)(=O)c1ccc(CCNC(=O)Nc2ccc(Cl)c(Cl)c2)cc1	1.4*	1.0	i	5.0	1.4	-1.6	182.6	0.3	101.5	0.5
Cc1cc(C)nc(N/C(=N\S(=O)(=O)Cc2ccccc2)Nc2ccccc2Br)n1	12.6*	2.0	i	-2.3	-2.6	-4.8	108.3	0.3	105.7	0.2

Source: PubChem BioAssay
